Assay outcomes (PubChem)
RORgamma inh: qHTS for inhibitors of ROR gamma transcriptional activity | Drosophila S2 Gal4-RORgamma UAS-luciferase reporter, 20 h | AID 2551, 2010 | Potency, µM (top dose mostly 53.6 µM), without a hit: top-dose activity change, negative = inhibition, usual class: inhibitors | hit rate 5.4% among 310,000; further: on the % scale 0 is the no-effect control and ±100 the full control effect; nearly all actives have a fitted effect of over 60% in size
Target sequence (P51450 whole entry, looked up, the tested form may be a part): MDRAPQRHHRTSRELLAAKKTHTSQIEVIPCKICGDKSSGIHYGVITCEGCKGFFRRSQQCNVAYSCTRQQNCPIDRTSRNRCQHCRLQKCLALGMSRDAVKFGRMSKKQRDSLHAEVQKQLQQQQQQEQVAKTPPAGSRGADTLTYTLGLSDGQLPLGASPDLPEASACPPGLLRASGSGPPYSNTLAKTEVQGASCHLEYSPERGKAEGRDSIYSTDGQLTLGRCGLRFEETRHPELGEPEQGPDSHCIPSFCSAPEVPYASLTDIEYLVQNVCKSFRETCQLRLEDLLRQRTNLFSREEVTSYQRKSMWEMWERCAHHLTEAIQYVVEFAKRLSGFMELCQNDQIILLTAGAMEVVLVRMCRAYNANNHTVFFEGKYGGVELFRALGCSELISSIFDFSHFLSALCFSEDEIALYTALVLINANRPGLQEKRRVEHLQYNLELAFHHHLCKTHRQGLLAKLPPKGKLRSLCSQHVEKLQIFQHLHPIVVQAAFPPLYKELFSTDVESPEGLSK
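Compounds are pin-transferred onto Drosophila Schneider cells expressing a copper-inducible Gal4–ROR gamma transactivation domain fusion. After 1 hr, copper sulfate is added to 700 uM final; luciferase is read 20 hr later.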
KB-3-1 tox: qHTS assay for MDR1-selective chemotherapeutics: Primary screen using the parental adenocarcinoma cell KB-3-1; hit rate 1.4% among 400,000; AID 1347075, 2019; Potency, µM (highest dose often 46.1 µM), hits mostly cytotoxic; KB-3-1 viability, CellTiter-Glo ATP luminescence, 72 h; further: on the % scale 0 is the no-effect control and ±100 the full control effect; nearly all actives have a fitted effect of over 60% in size
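72 h, 37 °C compound treatment of KB-3-1 parental cells; CellTiter-Glo added, 10 min, luminescence read. Data corrected against DMSO-only plates and normalized before curve fitting.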
KB-V1 cytotox: qHTS assay for MDR1-selective chemotherapeutics: Primary screen using the drug-selected MDR subline cells KB-V1 | KB-V1 MDR cells viability, CellTiter-Glo, 72 h | Potency, µM (titrated, usually from 46.1 µM), hits mostly cytotoxic | hit rate 3.4% among 400,000; further: on the % scale 0 is the no-effect control and ±100 the full control effect; nearly all actives have a fitted effect of over 60% in size
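Luminescent ATP read-out (CellTiter-Glo, 10 min) measures survival of drug-selected KB-V1 MDR cells after 72 h, 37 degrees C compound exposure. Medium: phenol-red-free DMEM, 10% FBS. Values from fitted concentration-response curves.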
MCF10A rerep: A quantitative high throughput screen for small molecules that induce DNA re-replication in MCF 10a normal breast cells | MCF 10A DNA re-replication, Hoechst nuclear intensity, 48 h | Potency, µM (titrated, usually from 46.1 µM), for inactives: top-dose activity, positive = re-replication, hits mostly activators | hit rate 2.9% among 350,000 | AID 624296, 2012; further: % of control where 0% means no effect; nearly all actives have a fitted effect of over 50% in size
Gal4-VP16 FLuc: VP16 counterscreen qHTS for inhibitors of ROR gamma transcriptional activity. Drosophila S2 Gal4-VP16 UAS-luciferase, luminescence, 20 h. Potency, µM (highest dose often 53.6 µM), without a hit: at the top dose activity, negative = inhibition, most hits filed as inhibitors. hit rate 3.5% among 310,000;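 further: Gal4-VP16 expression switched on by copper sulfate through the metallothionein promoter; on the % scale 0 is the no-effect control and ±100 the full control effect; nearly all actives have a fitted effect of over 50% in size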
SW480 rerep: A quantitative high throughput screen for small molecules that induce DNA re-replication in SW480 colon adenocarcinoma cells; SW480 DNA re-replication, Hoechst DNA content imaging, 48 h; Potency, µM (titrated, usually from 46.1 µM), inactives show at the top dose re-replication activation, usual class: activators; hit rate 1.8% among 340,000; AID 624297, 2012; further: % of control where 0% means no effect; nearly all actives have a fitted effect of over 55% in size
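250 cells/well; 23 nL cpd via pin tool; 48 hr, 37 C, 5% CO2; Hoechst 40 min; imager read of total nuclear intensity, ex 405/em 500-530 nm.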
Starred values were filed as active, the others as inactive; i = inactive; u = inconclusive; x = no result given. Most compounds without a hit are left out; they make up all but 10% or so of the library. The call rests on the fitted dose curve; in most records, active means well fitted curve in the direction sought with a large enough effect; inconclusive means small, poorly fitted or top-dose-only effect, or another doubt; inactive means no such curve, though single readings can be large; an effect the other way counts as inactive or inconclusive. Potency means the concentration at half of the fitted maximal effect.

SMILES	RORgamma inh	KB-3-1 tox	KB-V1 cytotox	MCF10A rerep	Gal4-VP16 FLuc	SW480 rerep
Cc1nn(-c2ccccc2)c(C)c1/C=N/NC(=O)CSc1nc2ccccc2c(=O)n1-c1ccc(Br)cc1	u	u	23µM*	13µM*	u	27%
O=C(CC[C@H]1O[C@@H](n2ccc(=O)[nH]c2=O)[C@H](O)[C@@H]1O)N[C@H](Cc1ccccc1)C(=O)NCC1CCCO1 (stereo not given in full)	x	i	i	x	x	x
COc1cc(C(=O)Oc2c(CN3CCOCC3)cc(Cl)c3cccnc23)cc(OC)c1OC	4.5µM*	u	u	u	2.5µM*	u
COc1cc(C)ccc1OCC(=O)Nc1ccccc1N1CCOCC1	x	i	5.8µM*	19%	x	-6%
Cc1c(Cl)cccc1NC(=S)NCC(C)C	6.3µM*	i	i	-42%	u	-2%
Cc1c(-c2ccc(Br)cc2)nc2ccccn12	10µM*	i	21µM*	u	u	-4%
CNC(=O)NC(=O)COC(=O)CCCSc1nc2ccccc2s1	u	i	i	12%	u	-1%
O=S(=O)(NC1CC1)c1ccc(S(=O)(=O)N2CCCC(c3nc(-c4cccnc4)no3)C2)cc1 (stereo not given)	-1%	i	8.2µM*	19%	-7%	5%
CC(C)(C)C1CCC(=NNC(=S)NCc2ccccc2)CC1 (stereo not given)	10µM*	i	i	12%	u	u
OCc1cc(Br)ccc1OCc1nc2ccccc2s1	-4%	i	5.2µM*	1%	4%	-9%
COc1ccc(NC(=O)C[C@H]2C(=O)N(c3ccc(Br)cc3)C[C@@H]2CSC)cc1	x	i	i	x	x	x
CC(=O)CC(=O)Nc1ncc(C(F)(F)F)cc1Cl	25%	i	i	-1%	-1%	-2%
O=C(Nc1ccccc1)c1nnsc1S(=O)c1ccc(Cl)cc1 (stereo not given)	16µM*	u	i	u	4.5µM*	23µM*
COc1ccccc1C(=O)NC(=S)Nc1ccc(N2CCCC2)cc1	u	i	i	18%	-15%	1%
COc1ccc(N2CCN(C(=S)NCCc3ccccc3)CC2)cc1	x	i	i	5%	x	18%
Cc1cccc(NC(=S)NC2CCCC2)c1	22%	i	i	1%	-15%	-5%
COc1ccc(CNC(=S)Nc2cccc(C)c2C)cc1	2.5µM*	i	i	1%	7.9µM*	0%
CCOc1ccc(C2C(C#N)=C(N)SC(N)=C2C#N)cc1OC	u	x	x	x	0%	x
NS(=O)(=O)c1cccc(NC(=O)/C=C/c2cccs2)c1	11%	u	i	-1%	2%	-3%
CN(C)C(CNC(=O)c1cc(S(=O)(=O)N2CCOCC2)ccc1F)c1cccs1 (stereo not given)	x	i	i	9%	x	1%
Cc1cc(NC(=O)c2cc(Cl)ccc2Cl)ccc1-c1cc2ccccc2oc1=O	x	i	i	x	x	x
CN(C)c1ccc(-c2ccnc3c2CC(C)(C(=O)Nc2ccc(Cl)c(C(F)(F)F)c2)O3)cc1 (stereo not given)	x	16µM*	u	x	x	x
CCc1ccc(Nc2cc(=O)n(C3CCCCC3)c(=O)[nH]2)cc1	u	u	u	19%	0%	u
CCc1ccc(OCC(=O)O/N=C(\N)c2ccccn2)cc1	-1%	i	i	0%	-3%	-2%
O=S(=O)(c1ccc(NC(=S)Nc2ccc3c(c2)OCO3)cc1)N1CCOCC1	-9%	i	u	14%	-5%	-4%
CCC(C)(C)n1nnnc1C(c1cc2ccc(OC)cc2[nH]c1=O)N1CCc2ccccc21 (stereo not given)	18%	i	i	u	-3%	u
